The values below come from PubChem BioAssay.

Assay [1] in a line: SU-DIPG-XXV glioma cell viability, MIPE5.0 library, qHTS (AID 1347068; cut-off not given, nearly all actives have IC50 up to about 30 µM).
A short description of assay [2]: sensitizers of A549 cells to miR-34 induction, primary screen, imaging, A549 dox-inducible miR-34, nuclei and caspase counts (AID 1347080). To be noted: A549 miR-34 inducible, Hoechst nuclei count, 48 h.
A short description of assay [3]: liver-stage malaria parasite growth inhibition, primary screen, cell-based, HepG2, luciferase luminescence, HepG2 viability (AID 624349; in the data active = parasite load remaining mostly below about 12%, no sharp cut-off; inactive = mostly above about 10%;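 note: 100% = mean of DMSO negative control wells on the same plate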). To be noted: P. berghei liver stage in HepG2, luciferase luminescence, concentration not given here; parasite load remaining: stronger effect = lower value; viability: measured here: HepG2 viability without parasites.
Assay [4] relates to Hepatitis C virus NS3 helicase. In words: HCV NS3 helicase inhibitors, primary screen, biochemical, fluorescence polarization, LOPAC1280 library (AID 687035; in the data active = inhibition above about 37%). To be noted: Purified HCV NS3 helicase, Cy5-dT15 ssDNA binding fluorescence polarization; stronger effect = higher value; concentration not given here.
Assay [5] is described as follows: Cy5 fluorescence quenching or enhancement artefacts, artefact control for HCV NS3 helicase inhibitor project, biochemical, LOPAC1280 (AID 687037; call rule not given here). To be noted: Cy5-DNA-NS3h complex fluorescence interference counterscreen.
Assay [6] can be described thus: phospholipid biosynthesis inhibitors in animal cells, primary screen, cell-based, LOPAC library, screen 4 (AID 1347384; call rule not given here). To be noted: phospholipid biosynthesis inhibition screen, at 10 µM.
Assay [7] can be described thus: viability rescue of complex I mutant cybrids, primary screen, cell-based, galactose medium, ATP luminescence (AID 1645843;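 active = z-score of at least 1.8 in each of two replicates, scored against plate mean and spread of sample wells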;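 note: positive z means more ATP and so rescue of galactose-driven cybrid death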). Particulars: complex I mutant cybrid cells, 72 h, stronger effect = higher value.
Setting [8] is: stronger effect = lower value, cell number ratio, induced over uninduced.
[9] abbreviates: measured here: relative caspase fold change +Dox/-Dox.
Where [10] appears, read: measured here: total cells with miR-34 induction, stronger effect = lower value.
The mark [11] stands for this setting: measured here: total cells without miR-34 induction.

Values joined by “and” are separate entries in the source; they are usually repeats but may differ in a detail not shown here. Equal entries are not always repeated. Results filed as inconclusive are left out. Active and inactive are the calls of the source.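 Rule for the calls, unless noted: active = compounds whose cell count with miR-34 switched on is under 0.7 times the count with it off; inactive = the rest.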

Regarding `COc1nnc2ccc(N3CCC(c4ccc(OCCN5CCN(C)C(=O)[C@H]5C)cc4)CC3)nn12`, the compound was classed as inactive in assay [1].
With `C=CC(=O)N1CCC(C2CCNc3c(C(N)=O)c(-c4ccc(Oc5ccccc5)cc4)nn32)CC1` (centres undefined), in assay [1], the result was inactive.
Still for that read-out and setting: the result for `CC1=NN(c2ccc(C(=O)O)cc2)C(=O)/C1=C/c1ccc(-c2cc(C)c(C)cc2[N+](=O)[O-])o1` reads “inactive”; that for `C[C@H](NC(=O)[C@H]1NCC[C@@H]1O)c1ccc(-c2noc(CCC3CCCC3)n2)cc1`, “inactive”.
Take `CCCCCCCCCCCCCCCCCCCCCC(=O)NCCS(=O)(=O)O`: the fold change in assay [2] (setting [8]) was 0.845 (inactive); in assay [2] (setting [9]) it was 0.367. For the same compound, the values for the cell count in assay [2] (setting [10]) and in assay [2] (setting [11]) were 5140 and 6090, respectively.
For the compound `O=C(CN=C(c1ccccc1)c1ccccc1)OCc1ccccc1`, the figures for the fold change in assay [2] (setting [8]) and in assay [2] (setting [9]) were 0.875 (inactive) and 1.1, respectively. Further, the cell count was 5290 in assay [2] (setting [10]) and 6050 in assay [2] (setting [11]).
As for `CN(CCO)C1CCN(c2ccc(Nc3ncc4c5ccnc(F)c5n(C5CCCC5)c4n3)nc2)CC1`, in assay [1], the call was inactive.
As for `CCCCC[C@H](O)/C=C/[C@@H]1[C@@H](CCCCCCC(=O)O)[C@H](O)C[C@H]1O`, the fold change in assay [2] (setting [8]) is 0.962 (inactive); in assay [2] (setting [9]), 1.22. The results for the cell count in assay [2] (setting [10]) and in assay [2] (setting [11]) were 6020 and 6250, respectively.
In the case of `CCCCNC(=O)NS(=O)(=O)c1ccc(CO)cc1`, the fold change is 1.05 (inactive) in assay [2] (setting [8]) and 0.775 in assay [2] (setting [9]). Further, the cell count in assay [2] (setting [10]) was 5120; in assay [2] (setting [11]), 4890.
In general, viability refers to a read-out of living cells in per cent, often relative to untreated cells. The term inhibition denotes the share of the control response that was lost under treatment. Turning to `O=C1NC(=O)/C(=C/c2ccc3nccnc3c2)S1`, in assay [3], the parasite load remaining is 25.6% (inactive). This compound also returned a viability in assay [3] of 76.4%. Moreover, in assay [4], the inhibition is 0% (inactive). In assay [5], the fluorescence ratio (interference) is 1 (inactive). Besides, the call in assay [1] and in assay [6] was inactive. In addition, the fold change in assay [2] (setting [8]) is 0.99 (inactive) and 0.764 (inactive); in assay [2] (setting [9]), 0.943 and 0.46. For the same compound, the cell count in assay [2] (setting [10]) is 3810 and 4630; in assay [2] (setting [11]) it was 3850 and 6050. The z-score in assay [7] is 0.905 (inactive).
On to `C#CCOc1ccccc1CCCCCC(=O)O`, for which the fold change in assay [2] (setting [8]) is 1.11 (inactive); in assay [2] (setting [9]), 0.728. The figures for the cell count in assay [2] (setting [10]) and in assay [2] (setting [11]) were 5930 and 5330, respectively.
Regarding `COc1ccc(-c2c(C)nn3c(NCCN4CCOCC4)cc(C)nc23)cc1OC`, the outcome in assay [1] was inactive.
Consider `O=C(C(c1ccccc1)c1ccccc1)N1CCN(CC(O)COc2cccc3ncccc23)CC1` (centres undefined), for which the result in assay [1] was inactive.
For the compound `O=C(O)CC1CCC(c2ccc(-c3ccc(Nc4ccc(C(F)(F)F)nc4)cn3)cc2)CC1` (centres undefined), the outcome in assay [1] was inactive.
`CC(C)(C)OC(=O)N1CCC(OCc2nc(-c3ccncc3)no2)CC1`: the fold change in assay [2] (setting [8]) is 1.03 (inactive); in assay [2] (setting [9]), 0.58. Besides, the values for the cell count in assay [2] (setting [10]) and in assay [2] (setting [11]) were 5600 and 5430, respectively.
On to `CCCCC[C@H](O)/C=C/[C@@H]1[C@@H](C/C=C\CCCC(=O)OC(C)C)[C@@H](O)C[C@H]1O`, for which the fold change in assay [2] (setting [8]) is 0.994 (inactive); in assay [2] (setting [9]), 1.14. The cell count was 5380 in assay [2] (setting [10]) and 5420 in assay [2] (setting [11]).
Regarding `C[C@]12CCC3[C@@H](CC[C@H]4NC(=O)C=C[C@]34C)[C@@H]1CC[C@@H]2C(=O)Nc1cc(C(F)(F)F)ccc1C(F)(F)F` (some centres undefined), in assay [1], the result was inactive.
As for `CCCCC[C@H](O)/C=C/[C@H]1[C@H](O)CC(=O)[C@@H]1C/C=C\CCCC(=O)NC(CO)CO`, the fold change in assay [2] (setting [8]) was 1.04 (inactive); in assay [2] (setting [9]) it was 1.67. Moreover, the cell count in assay [2] (setting [10]) came to 6080; in assay [2] (setting [11]), 5870.
On the same counts, the results for `C#CCCCCCCCCCNC(=O)Oc1cccc(-c2cccc(C(N)=O)c2)c1` are 0.97 (inactive), 1.13, 5690 and 5860.
With `CCC1CCCCN1C(=O)n1ncc(C(O)(c2ccccc2)c2ccccc2)n1` (centres undefined), the compound was called inactive in assay [1].
On to `CCCCCCCC/C=C\CCCCCCCCCCCCCC(=O)N[C@@H](CO)[C@H](O)/C=C/CCCCCCCCCCCCC`, for which the fold change in assay [2] (setting [8]) was 0.996 (inactive); in assay [2] (setting [9]) it was 0.823. In addition, the cell count came to 5810 in assay [2] (setting [10]) and 5830 in assay [2] (setting [11]).
Take `CCCCCCCC(=O)CC[C@@H]1[C@@H](C/C=C\CCCC(=O)OC(C)C)[C@@H](O)C[C@H]1O`: the fold change in assay [2] (setting [8]) was 0.954 (inactive); in assay [2] (setting [9]), 1.15. In addition, the cell count in assay [2] (setting [10]) is 5890; in assay [2] (setting [11]), 6180.
On the same counts, the results for `O=C(O)c1ccc2c(c1)CCCC2` are 0.93 (inactive), 0.342, 5260 and 5660.
On the same counts, the results for `N[C@@H](Cc1ccc(O)c([N+](=O)[O-])c1)C(=O)O` are 0.943 (inactive), 1.05, 5730 and 6080.
In the same order, the values of `CCCc1cc(C(=O)c2ccc(-c3ccccc3)cc2)ccc1OCCCN1CCCc2c(OC(C)(C)C(=O)O)cccc21` are 0.856 (inactive), 1.42, 5600 and 6540.
On to `C=C1C(=O)O[C@H](CCCCCCCC)[C@H]1C(=O)O`, for which the fold change is 1.04 (inactive) in assay [2] (setting [8]) and 0.706 in assay [2] (setting [9]). For the same compound, the figures for the cell count in assay [2] (setting [10]) and in assay [2] (setting [11]) were 6150 and 5890, respectively.
In the same order, the values of `C=CC[C@@H]1/C=C(\C)C[C@@H](C)C[C@H](OC)[C@H]2O[C@@](O)(C(=O)C(=O)N3CCCC[C@H]3C(=O)O[C@H](/C(C)=C/[C@@H]3CC[C@@H](O)[C@H](OC)C3)[C@H](C)[C@@H](O)CC1=O)[C@H](C)C[C@@H]2OC` are 0.908 (inactive), 0.315, 5040 and 5550.
In the same order, the values of `CCCCC[C@H](O)/C=C/[C@H]1[C@H](O)CC(=O)[C@@H]1C/C=C\CCCC(=O)Oc1ccc(NC(C)=O)cc1` are 0.993 (inactive), 0.876, 6020 and 6060.
In the case of `CCCCC[C@H](O)/C=C/[C@H]1OC(O)C[C@H](O)[C@@H]1CCCCCCC(=O)O` (some centres undefined), the fold change is 1.03 (inactive) in assay [2] (setting [8]) and 1.26 in assay [2] (setting [9]). In addition, the cell count in assay [2] (setting [10]) came out at 5640; in assay [2] (setting [11]), 5470.
In the case of `CCCCC/C=C/C=C1/C=CC(=O)[C@@H]1CCCCCCC(=O)O`, the fold change in assay [2] (setting [8]) was 1.71 (inactive); in assay [2] (setting [9]), 0.938. Further, the figures for the cell count in assay [2] (setting [10]) and in assay [2] (setting [11]) were 5570 and 3250, respectively.
For `CCCCC[C@H](O)/C=C/[C@@H]1[C@H](C/C=C\CCCC(=O)O)[C@H](O)C[C@H]1O`, the fold change in assay [2] (setting [8]) is 0.921 (inactive); in assay [2] (setting [9]), 1.6. For the same compound, the results for the cell count in assay [2] (setting [10]) and in assay [2] (setting [11]) were 5020 and 5450, respectively.
On the same counts, the results for `CCCCC1C(=O)CC[C@H]2[C@@H]1CC(=O)[C@@H]2CCCCCCC(=O)O` (some centres undefined) are 0.957 (inactive), 0.967, 5230 and 5460.
Take `CC(C)ON(CC(=O)NO)S(=O)(=O)c1ccc(-c2ccccc2)cc1`: the fold change in assay [2] (setting [8]) was 0.989 (inactive); in assay [2] (setting [9]) it was 1.73. The values for the cell count in assay [2] (setting [10]) and in assay [2] (setting [11]) were 6160 and 6240, respectively.
